# Data published in PubChem BioAssay (NCI).
# This is part of a sample that, as a whole, favours compounds with a hit. Of some 83,000 tested, about 20% had one in any assay.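 Percent growth is the endpoint: 0 to 100 indicates growth inhibition (40 means 60% inhibition), 0 means no net growth, and negative values indicate cell death.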 Unmarked numbers belong to inactive results. Active and inactive are the calls of the source. How the source made its calls: active means growth percent below 10; inactive means the rest.
# Tested on: HT29 colon
# Assay: NCI-60 one-dose screen, 48 h (100 = growth as untreated, 0 = no growth, -100 = all killed)
# Conditions: 10 µM unless noted
row,Compound,growth
1,CCN(CC)CCOc1ccccc1-n1c(C)ccc1-c1ccccc1,34.5%
2,Cn1cc(-c2csc(-c3c[nH]c4ncccc34)n2)c2cc(Br)cnc21,50.6%
3,COc1ccc(/C=C2\NC(=S)NC2=O)cc1,110%
4,Nc1ccccc1-c1ccc([N+](=O)[O-])cc1,78.1%
5,Cc1cc(NC(=O)c2ccc(N)cc2)ccc1N=Nc1ccc2c(O)c(N=Nc3ccc(Cl)c(S(=O)(=O)O)c3)c(S(=O)(=O)O)cc2c1,91%
6,CC[N+](CC)(CCOCCOCC[N+](CC)(CC)Cc1ccc([N+](=O)[O-])cc1)Cc1ccc([N+](=O)[O-])cc1,113%
7,CCC(c1ccccc1)c1noc(CCN(CC)CC)n1 (centres undefined),117%
8,CC(=O)Nc1ccc2c(c1)Cc1c(F)c(F)c(F)c(F)c1-2,97.1%
9,OC(Cc1cccnc1)c1ccccc1 (centres undefined),106%
10,C/C(=N/N=C(N)N)c1ccc(N)cc1,103%
11,O=C(O)c1ccccc1C(=O)OC1CCCC2CCCC21 (centres undefined),100%
12,CN1CCCC1c1cccnc1 (centres undefined),115%
13,COc1c(O)cc2oc3cc(O)c(CC=C(C)C)c(O)c3c(=O)c2c1C/C=C(\C)CCC=C(C)C,26.7%
14,Nc1nc(SCc2ccccc2Cl)c(-c2ccccc2)c(SCc2ccccc2Cl)n1,64.3%
15,CO[C@H]1/C=C/O[C@@]2(C)Oc3c(C)c(O)c4c(O)c(c(/C=N/N5C(C)CN(Cc6ccccc6)CC5C)c(O)c4c3C2=O)NC(=O)/C(C)=C\C=C\[C@H](C)[C@H](O)[C@@H](C)[C@@H](O)[C@@H](C)[C@H](OC(C)=O)[C@@H]1C (some centres undefined),87.6%
16,CCOC(=O)C(C(C)=O)c1nc2sc3cc(Cl)ccc3n2c(=N)c1C#N (centres undefined),52.8%
17,COc1ccc(-c2nn(-c3cccc(Cl)c3)cc2C2CC(c3ccccc3)=NN2C(C)=O)cc1 (centres undefined),62.7%
18,CCS(=O)(=O)OCCCl,104%
19,O=C1Nc2ccc(F)cc2/C1=C/c1nc(-c2ccc(F)cc2)n2ccccc12,95.6%

row,Compound,growth
1,Cc1c(C(N)=O)sc2ncn(Cc3ccccc3)c(=O)c12,103%
2,Nc1nc2ncc(CCNc3ccc(C(=O)NC(CCC(=O)O)C(=O)O)cc3)nc2c(=O)[nH]1 (centres undefined),109%
3,COc1cccc2c1C(=O)c1c(O)c3c(c(O)c1C2=O)C[C@@](O)(/C(C)=N/NC(=O)c1cccc([N+](=O)[O-])c1)C[C@@H]3OC1CC(N)C(O)C(C)O1 (some centres undefined),-53.7% (active)
4,NC(=O)NN=C(C1CC1)C1CC1,103%
5,C[n+]1ccc(Nc2ccc(NC(=O)c3ccc(Nc4cc[n+](C)c5ccc(N)cc45)cc3)cc2)cc1,96.9%
6,COc1cc(OC)c2cc(C(=O)O)c(=O)oc2c1,119%
7,CCOc1ccccc1C(=O)OCC(=O)Nc1cccc(S(=O)(=O)N(C)C)c1,98.6%
8,S=C(Nc1ccc(C2=NCCN2)cc1)Nc1ccc(C2=NCCN2)cc1,101%
9,S=c1[nH]nc2sc3ccccc3n12,101%
10,Cn1c(N)c(N=O)c(=O)[nH]c1=O,98.8%
11,Cc1ccc(C(=O)Nc2ccc(Cl)cc2C(=O)NCc2ccccc2)cc1,23.3%
12,O=[N+]([O-])c1ccc2c(c1)S(=O)c1cc([N+](=O)[O-])ccc1N2,95%
13,Nc1ccc2c3c(cccc13)-c1ccccc1-2,108%
14,CC(c1cc(Cl)ccc1O)c1cc(Cl)ccc1O,2.77% (active)
15,Nc1ccc2c(c1)/C(=N/O)c1cc([N+](=O)[O-])ccc1-2,88.7%
16,Nc1cc(Cl)c(S(N)(=O)=O)cc1S(N)(=O)=O,122%
17,O=C(CSc1nc2c(n1Nc1ccccc1)-c1ccccc1SC2)Nc1nc(-c2ccc(Cl)cc2)cs1,68.4%
18,Cc1cc(O)c2c(c1)C[C@H]1[C@@H]3CC[C@H]4CC(=O)CC[C@]4(C)[C@H]3CC(=O)[C@]21C,67.6%

# Tested on: SNB-75 CNS
# Assay: as above
# Conditions: 10 µM unless noted
row,Compound,growth
1,CCN(CC)CCOc1ccccc1-n1c(C)ccc1-c1ccccc1,93%
2,Cn1cc(-c2csc(-c3c[nH]c4ncccc34)n2)c2cc(Br)cnc21,-28.8% (active)
3,COc1ccc(/C=C2\NC(=S)NC2=O)cc1,106%
4,Nc1ccccc1-c1ccc([N+](=O)[O-])cc1,71.9%
5,Cc1cc(NC(=O)c2ccc(N)cc2)ccc1N=Nc1ccc2c(O)c(N=Nc3ccc(Cl)c(S(=O)(=O)O)c3)c(S(=O)(=O)O)cc2c1,104%
6,CC[N+](CC)(CCOCCOCC[N+](CC)(CC)Cc1ccc([N+](=O)[O-])cc1)Cc1ccc([N+](=O)[O-])cc1,85.7%
7,CCC(c1ccccc1)c1noc(CCN(CC)CC)n1 (centres undefined),86.6%
8,CC(=O)Nc1ccc2c(c1)Cc1c(F)c(F)c(F)c(F)c1-2,44%
9,OC(Cc1cccnc1)c1ccccc1 (centres undefined),99.7%
10,C/C(=N/N=C(N)N)c1ccc(N)cc1,102%
11,O=C(O)c1ccccc1C(=O)OC1CCCC2CCCC21 (centres undefined),96.5%
12,CN1CCCC1c1cccnc1 (centres undefined),99.7%
13,COc1c(O)cc2oc3cc(O)c(CC=C(C)C)c(O)c3c(=O)c2c1C/C=C(\C)CCC=C(C)C,84.6%
14,Nc1nc(SCc2ccccc2Cl)c(-c2ccccc2)c(SCc2ccccc2Cl)n1,107%
15,CO[C@H]1/C=C/O[C@@]2(C)Oc3c(C)c(O)c4c(O)c(c(/C=N/N5C(C)CN(Cc6ccccc6)CC5C)c(O)c4c3C2=O)NC(=O)/C(C)=C\C=C\[C@H](C)[C@H](O)[C@@H](C)[C@@H](O)[C@@H](C)[C@H](OC(C)=O)[C@@H]1C (some centres undefined),127%
16,CCOC(=O)C(C(C)=O)c1nc2sc3cc(Cl)ccc3n2c(=N)c1C#N (centres undefined),34.5%
17,COc1ccc(-c2nn(-c3cccc(Cl)c3)cc2C2CC(c3ccccc3)=NN2C(C)=O)cc1 (centres undefined),-3.45% (active)
18,CCS(=O)(=O)OCCCl,70%
19,O=C1Nc2ccc(F)cc2/C1=C/c1nc(-c2ccc(F)cc2)n2ccccc12,93.6%

row,Compound,growth
1,Cc1c(C(N)=O)sc2ncn(Cc3ccccc3)c(=O)c12,92.6%
2,Nc1nc2ncc(CCNc3ccc(C(=O)NC(CCC(=O)O)C(=O)O)cc3)nc2c(=O)[nH]1 (centres undefined),81.3%
3,COc1cccc2c1C(=O)c1c(O)c3c(c(O)c1C2=O)C[C@@](O)(/C(C)=N/NC(=O)c1cccc([N+](=O)[O-])c1)C[C@@H]3OC1CC(N)C(O)C(C)O1 (some centres undefined),-34.2% (active)
4,NC(=O)NN=C(C1CC1)C1CC1,92.6%
5,C[n+]1ccc(Nc2ccc(NC(=O)c3ccc(Nc4cc[n+](C)c5ccc(N)cc45)cc3)cc2)cc1,97.2%
6,COc1cc(OC)c2cc(C(=O)O)c(=O)oc2c1,125%
7,CCOc1ccccc1C(=O)OCC(=O)Nc1cccc(S(=O)(=O)N(C)C)c1,82.7%
8,S=C(Nc1ccc(C2=NCCN2)cc1)Nc1ccc(C2=NCCN2)cc1,110%
9,S=c1[nH]nc2sc3ccccc3n12,81.6%
10,Cn1c(N)c(N=O)c(=O)[nH]c1=O,97%
11,Cc1ccc(C(=O)Nc2ccc(Cl)cc2C(=O)NCc2ccccc2)cc1,67.3%
12,O=[N+]([O-])c1ccc2c(c1)S(=O)c1cc([N+](=O)[O-])ccc1N2,87.2%
13,Nc1ccc2c3c(cccc13)-c1ccccc1-2,74.2%
14,CC(c1cc(Cl)ccc1O)c1cc(Cl)ccc1O,35.8%
15,Nc1ccc2c(c1)/C(=N/O)c1cc([N+](=O)[O-])ccc1-2,64.1%
16,Nc1cc(Cl)c(S(N)(=O)=O)cc1S(N)(=O)=O,86.7%
17,O=C(CSc1nc2c(n1Nc1ccccc1)-c1ccccc1SC2)Nc1nc(-c2ccc(Cl)cc2)cs1,44.8%
18,Cc1cc(O)c2c(c1)C[C@H]1[C@@H]3CC[C@H]4CC(=O)CC[C@]4(C)[C@H]3CC(=O)[C@]21C,98.4%
